Autofluor counter – compound fluorescence in toxin protease inhibitor counterscreen; compound autofluorescence counterscreen, microsphere flow cytometry; active compounds read high; fluorescence intensity (test concentration not listed); 3.1% of 360,000 active; in the data active = fluorescence intensity above about 16000; inconclusive = no clear call, values can overlap the other calls
CCHF vOTU inh-1 – CCHFV vOTU protease inhibitors, primary screen, biochemical, Pep-AMC substrate, fluorescence. Crimean-Congo hemorrhagic fever virus L polyprotein viral ovarian tumor (vOTU) protease …. inhibition, % at 11.5 µM. 0.55% of 370,000 active; in the data active = inhibition above about 30%
Anthrax LF inh2 – Bacillus anthracis LF protease inhibitors, primary screen, biochemical, multiplex microsphere, MLPCN library; AID 588501, 2011; inhibition, % at 10 µM; multiplex microsphere protease cleavage assay; 0.12% of 360,000 active
3CLpro inhibitor – SARS-CoV 3CLpro protease inhibitors, primary screen, biochemical, quenched FRET. recombinant SARS-CoV 3CLpro, quenched FRET peptide cleavage. 0.14% of 290,000 active. inhibition, % at 6 µM. Replicase polyprotein 1ab (Severe acute respiratory syndrome coronavirus), P0C6X7. AID 1706, 2009; in the data active = inhibition above about 12%
BoNT-F LC inh – BoNT/F light chain protease inhibitors, primary screen, biochemical, flow cytometry, MLPCN library | Multiplex microsphere protease cleavage assay | inhibition, % at 10 µM | 0.22% of 360,000 active | AID 588497, 2011; in the data active = inhibition above about 35%, passing the limit was not always enough; inconclusive = no clear call, values can overlap the other calls
BoNT-A LC inh2 – BoNT/A light chain protease inhibitors, primary screen, biochemical, flow cytometry, MLPCN library; inhibition, % at 10 µM; AID 588499, 2011; 0.17% of 360,000 active; Botulinum neurotoxin type A light chain protease (Clostridium botulinum A str. ATCC 3502); multiplex microsphere protease substrate cleavage
CCHF vOTU inh-2 – CCHFV vOTU protease inhibitors, confirmation, biochemical, Pep-AMC substrate, fluorescence; shares compounds with CCHF vOTU inh-1; Recombinant CCHFV vOTU; inhibition, % at 11.5 µM; 17% of 1,900 active; in the data active = inhibition above about 30%
Of the large screens only hits and unclear results are named; the others gave an inactive call (follow-up assays come after a bar, where shown); ! = a repeat was not active. Most compounds without a hit are left out; they make up all but 3.9% or so of the library. Rule as the data show it, unless noted: active = inhibition above about 30%; inconclusive = no clear call, values can overlap the other calls; inactive = below that.

CC1(C)CC(=O)C2=C(C1)NC(Nc1nc3ccccc3o1)=NC2c1ccccn1 (stereo not drawn)	none
CC(CC(=O)c1ccccc1)=NCCCN=C(C)CC(=O)c1ccccc1	CCHF vOTU inh-1 35.1 (no result: 3CLpro inhibitor) | CCHF vOTU inh-2 inactive
CC1=NN(c2ccc(F)cc2)C(=O)C1C(c1cccc(O)c1)c1c(C)[nH]n(-c2ccc(F)cc2)c1=O (stereo not drawn)	CCHF vOTU inh-1 66.3 | CCHF vOTU inh-2 inactive
Cc1ccc(NS(=O)(=O)N2CCOCC2)cc1	none
CC1(C)Oc2ccc(C(=O)NN)cc2NC1=O	none
O=C1c2ccccc2C(=O)N1CC1=NCCc2ccccc21	CCHF vOTU inh-1 39.4 | CCHF vOTU inh-2 inactive
COc1ccc(N2CCN(CCCNC(=O)COc3ccc(F)cc3)CC2)cc1	none (no result: Autofluor counter, Anthrax LF inh2, 3CLpro inhibitor, BoNT-F LC inh, BoNT-A LC inh2)
Cc1ccc(Nc2cc(-n3cccn3)ncn2)c(C)c1	CCHF vOTU inh-1 63.9 | CCHF vOTU inh-2 inactive
COC(=O)c1ccccc1NC(=O)C1CCCN(S(=O)(=O)c2ccc(F)cc2)C1 (stereo not drawn)	none
CC1(Cc2ccc(C(F)(F)F)o2)C(=O)Nc2ccc(-c3cccc(C(F)(F)F)c3)cc21 (stereo not drawn)	CCHF vOTU inh-1 35.8 (no result: 3CLpro inhibitor) | CCHF vOTU inh-2 inactive
COc1ccc(C)cc1NC(=O)CCNC(=O)c1ccco1	none
O=C(COc1ccccc1)Nc1ccc(S(=O)(=O)N2CCCCCC2)cc1	none
CCn1c(=S)sc2c(=O)[nH]c(SCC(=O)Nc3cc(OC)ccc3OC)nc21	none
COc1ccc(C)cc1-n1cnc2sc(C)c(C)c2c1=O	CCHF vOTU inh-1 30.1 (no result: 3CLpro inhibitor) | CCHF vOTU inh-2 inactive
Cc1ccc(S(=O)(=O)Nc2ccc3ccccc3c2)cc1	none (no result: 3CLpro inhibitor)
CC1(OC(=O)C2CCCC2)C(=O)C=C2C=C(c3ccsc3)N(C(CO)CO)C=C2C1=O (stereo not drawn)	CCHF vOTU inh-1 31.5 (no result: 3CLpro inhibitor) | CCHF vOTU inh-2 inactive
O=C(CSc1nc(=O)n(CCCN2CCOCC2)c2c1CCC2)Nc1ccc(F)cc1F	CCHF vOTU inh-1 32.3 (no result: Autofluor counter, Anthrax LF inh2, 3CLpro inhibitor, BoNT-F LC inh, BoNT-A LC inh2) | CCHF vOTU inh-2 inactive
CCCCN(C(=O)CC1CCCCC1)c1c(N)n(CC(C)C)c(=O)[nH]c1=O	CCHF vOTU inh-1 31.6 (no result: 3CLpro inhibitor) | CCHF vOTU inh-2 inactive
O=C(CSc1nc2ccccc2[nH]1)c1c[nH]c2ccccc12	none
C/C(=N\NC(=S)NC1CCCCC1)c1ccc(OC(F)F)cc1OC(F)F	CCHF vOTU inh-1 33.1 | CCHF vOTU inh-2 inactive
CN(C)S(=O)(=O)c1cccc(C(=O)N/N=C\c2cccc(C#N)c2)c1	none (no result: Autofluor counter, Anthrax LF inh2, 3CLpro inhibitor, BoNT-F LC inh, BoNT-A LC inh2)
COC(=O)Cc1ccc(N(Cc2ccccc2F)S(=O)(=O)c2ccc(Cl)cc2)cc1	CCHF vOTU inh-1 32.0 | CCHF vOTU inh-2 inactive
CCCc1ccc(Oc2cn[nH]c2-c2ccc(O)c(C)c2O)cc1	CCHF vOTU inh-1 35.6 | CCHF vOTU inh-2 inactive
CC(C)c1ccc(NC(=O)CCCC(=O)NCCc2ccccc2)cc1	BoNT-F LC inh inconclusive
Nc1ccc2ccc(N)cc2c1	CCHF vOTU inh-1 33.8 (no result: Autofluor counter, Anthrax LF inh2, 3CLpro inhibitor, BoNT-F LC inh, BoNT-A LC inh2) | CCHF vOTU inh-2 inactive
COc1ccc(NS(=O)(=O)c2ccc3c(c2)[C@H]2C=CC[C@H]2[C@@H](c2ccc(C(=O)O)cc2)N3)cc1	CCHF vOTU inh-1 38.5 | CCHF vOTU inh-2 inactive
O=C(NCc1cccs1)C(=O)NCC(c1ccco1)N1CCN(c2ccccc2)CC1 (stereo not drawn)	CCHF vOTU inh-1 30.5 | CCHF vOTU inh-2 inactive
CN(Cc1ccccc1)C(=O)OCc1cn(Cc2ccccc2F)nn1	none (no result: Autofluor counter, Anthrax LF inh2, 3CLpro inhibitor, BoNT-F LC inh, BoNT-A LC inh2)
CCOc1ccc(/C=C/C(=O)Nc2ccccc2C(F)(F)F)cc1	CCHF vOTU inh-1 29.6 | CCHF vOTU inh-2 inactive
CCOCCc1c(O)nc(SCC(=O)N2CCOCC2)[nH]c1=O	none
CCCCCCCCN1C(=O)[C@@H](CC(=O)NCc2cccs2)C[C@@]2(C(=O)OC)C1=C[C@H](C(C)C)O[C@@H]2C1CC1	CCHF vOTU inh-1 38.9 (no result: Autofluor counter, Anthrax LF inh2, 3CLpro inhibitor, BoNT-F LC inh, BoNT-A LC inh2) | CCHF vOTU inh-2 inactive
CCOCCCNC(=O)Cn1nc(-c2ccccc2)ccc1=O	none
O=C1C(Cc2ccccc2)Nc2ncnc(N3CCOCC3)c2N1Cc1ccc(Cl)cc1 (stereo not drawn)	CCHF vOTU inh-1 30.8! (no result: 3CLpro inhibitor) | CCHF vOTU inh-2 inactive
CN(C)c1cccc2c1c(NS(=O)(=O)c1cn(C)cn1)nn2C	CCHF vOTU inh-1 52.0 | CCHF vOTU inh-2 50.3
CCOC(=O)C(/C=C(\C#N)C(=O)OCC)=C(/N)N1CCN(c2ccccc2)CC1	CCHF vOTU inh-1 32.7 | CCHF vOTU inh-2 inactive
CCC(C)[C@H](NC(=O)NCc1ccco1)C(=O)OC (stereo partly drawn)	BoNT-F LC inh inconclusive
Cc1cc(/C=C(\C#N)C(=O)O)c(C)n1CCC(C)C	CCHF vOTU inh-1 29.7 | CCHF vOTU inh-2 inactive
COCCNC(=O)NC12CC3(C)CC(C)(CC(C)(C3)C1)C2	CCHF vOTU inh-1 35.0 | CCHF vOTU inh-2 inactive
Brc1ccc(CSc2nnc(-c3cnccn3)n2Cc2ccco2)cc1	none
Clc1ccc(-c2nnc(Sc3nc4ccccc4o3)c3ccccc23)cc1	none
O=C1[C@@H](C2CC2)[C@@H]2c3ccccc3C=NN2[C@@H]2c3ccccc3C=NN12	none (no result: Autofluor counter, Anthrax LF inh2, 3CLpro inhibitor, BoNT-F LC inh, BoNT-A LC inh2)
Cc1ccnc2nc(C(=O)OCC(=O)N(C)C3CCCCC3)nn12	none (no result: 3CLpro inhibitor)
CC1(C)Cc2nc3oc4c(=O)n(CC(=O)Nc5ccccc5)cnc4c3cc2CO1	none
O=C1Cc2ccccc2C(=O)N1Cc1ccccc1	CCHF vOTU inh-1 93.0 | CCHF vOTU inh-2 90.6
O=[N+]([O-])c1ccc2c(OCc3nnc(-c4ccccc4Br)o3)ncnc2c1	none
COCCNC(=O)C1CCCN(S(=O)(=O)c2ccc3c(c2)CC(C)N3C(=O)C2CC2)C1 (stereo not drawn)	none
CCCCCCCCN1C(=O)[C@@H](CC(=O)N2CCCCC2)C[C@@]2(C(=O)OC)C1=C[C@H](C(C)C)O[C@@H]2C1CC1	CCHF vOTU inh-1 31.6 (no result: Autofluor counter, Anthrax LF inh2, 3CLpro inhibitor, BoNT-F LC inh, BoNT-A LC inh2) | CCHF vOTU inh-2 inactive
CCC(=O)N1CCN(c2ccc(NC(=S)NC(=O)c3cc4ccccc4o3)cc2)CC1	CCHF vOTU inh-1 33.6 | CCHF vOTU inh-2 inactive
CCn1c(SCC(=O)N2CCc3ccccc3C2)nc2c1c(=O)n(C)c(=O)n2C	none
CCN1CCN(C(=S)c2ccc(OCC(=O)NCc3ccccc3)cc2)CC1	none

High-throughput results from PubChem.
